# According to PubChem BioAssay (EPA / NIEHS):
# Records with an inconclusive call do not appear. Active and inactive are the calls of the source. Rule for the calls, unless noted: active = hit-call score of the fitted dose curve at least 0.9, where 1 is the maximum; inactive = score below 0.9.
# Tests used:
# [1] = TAMU_PeakParms_SingleDonor1434_Asystole: Texas A&M University (TAMU) 1.5-hr Human Induced Pluripotent Stem Cell (iPSC)-derived Cardiomyocytes Calcium (Ca+2) Flux Assay for Cardiotoxicity: Asystole (quiescence of beating) (AID 2284328; active = hit-call score of the fitted dose curve at least 0.9, where 1 is the maximum)
# How it was run: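 Human iPSC-derived cardiomyocytes (donor 1434) were exposed to 0.2, 1, 10 and 100 uM compound in 0.5% DMSO for 90 min at 37C. Ca2+-dye fluorescence gave average peak frequency; POD is EC95, a 95% beat-rate drop versus DMSO.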
# [2] = CCTE_Mundy_HCI_iCellGluta_NOG_NeuriteLength: CCTE's Neurite Outgrowth Assay in iCellGluta cells for Neurite Length, Mundy Lab (AID 2284318; active = hit-call score of the fitted dose curve at least 0.9, where 1 is the maximum)
# How it was run: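 Automated high-content imaging of betaIII-tubulin (Alexa Fluor-488) and Hoechst-stained cells gave neurite length, normalized to the DMSO baseline.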
# [3] = IUF_NPC1_cytotoxicity_72hr: Cytotoxicity Assessment at 72 hours in the Leibniz Research Institute for Environmental Medicine (IUF) Neural Progenitor Cell Proliferation Assay (NPC1) (AID 2284332; active = hit-call score of the fitted dose curve at least 0.9, where 1 is the maximum;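 note: rising LDH signal means more cytotoxicity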)
# How it was run: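 Cytotoxicity by LDH membrane-integrity assay on medium supernatants, fluorescence via resazurin reduction, after 3-day single exposure of primary hNPC spheres at 37C, pH 7.2-7.6 with growth factors. Fitted upward against baseline.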
# [4] = CCTE_Mundy_HCI_iCellGluta_NOG_NeuronCount: CCTE's Neurite Outgrowth Assay in iCellGluta cells for Neuron Count, Mundy Lab (AID 2284340; active = hit-call score of the fitted dose curve at least 0.9, where 1 is the maximum;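 note: cells fixed about 48 h after compound addition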)
# How it was run: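 Neuron count read by automated high-content imaging of Hoechst 33342 and betaIII-tubulin/Alexa Fluor-488 labelling in human iPSC glutamatergic neurons. Activity fitted relative to DMSO.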
# [5] = CCTE_Mundy_HCI_iCellGluta_NOG_NeuriteCount: CCTE's Neurite Outgrowth Assay in iCellGluta cells for Neurite Count, Mundy Lab (AID 2284342; active = hit-call score of the fitted dose curve at least 0.9, where 1 is the maximum;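 note: chemical exposure about 48 hours starting 2 hours after plating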)
# SERPINA7 (gene 6906) = assay: CCTE_GLTED_hTBG: CCTE's human Thyroxine-binding Globulin (TBG) Inhibition Assay, Great Lakes Toxicology and Ecology Division (GLTED) Lab (AID 2284343; active = hit-call score of the fitted dose curve at least 0.9, where 1 is the maximum;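 note: active chemicals lower fluorescence versus DMSO baseline by displacing probe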)
# How it was run: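 Cell-free displacement of the fluorescent probe ANSA from human thyroxine-binding globulin after 2 h exposure. Read-out at ex 380/em 475 nm; DMSO baseline.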
# [6] = VALA_TUBHUV_Antagonist_TubuleLength: VALA Sciences human Umbilical Vein Endothelial Tubule Formation (TUBHUV) Antagonism Assay (AID 2284325; active = hit-call score of the fitted dose curve at least 0.9, where 1 is the maximum)
# How it was run: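 Tubule length was imaged via CD31 immunofluorescence after a further 3-day compound exposure in 10 ng/ml VEGF, following 3-day pre-culture of HUVEC with HDF at 1:3. Vehicle 0.1% DMSO; suramin (100 uM) inhibition control.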
# [7] = VALA_TUBHUV_Agonist_TubuleLength: VALA Sciences human Umbilical Vein Endothelial Tubule Formation (TUBHUV) Agonism Assay (AID 2284337; active = hit-call score of the fitted dose curve at least 0.9, where 1 is the maximum)
# How it was run: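 Tubule length quantified by CD31 immunofluorescence imaging after fixation. HUVEC-HDF co-cultures (1:3) pre-grown 3 days with 10 ng/ml VEGF, then dosed 3 days in VEGF medium; 0.1 % DMSO vehicle baseline.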
# [8] = VALA_TUBIPS_Agonist_CellCount: Viability Assessment in the VALA Sciences human iPS-derived Endothelial Tubule Formation (TUBIPS) Agonism Assay (AID 2284338; active = hit-call score of the fitted dose curve at least 0.9, where 1 is the maximum)
# TTR (gene 7276) = assay: CCTE_GLTED_hTTR_0.5uM: CCTE's human Transthyretin (hTTR) Inhibition Assay, with 0.5uM TTR, Great Lakes Toxicology and Ecology Division (GLTED) Lab (AID 2284320)
# How it was run: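 Probe (ANSA) displacement from 0.5 uM human transthyretin was followed by fluorescence (ex 380, em 475) after a 2 h incubation with chemical. Activity was scored as signal loss and fitted positively relative to DMSO.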
# [9] = Tanguay_ZF_120hpf_CRAN: Oregon State University Tanguay Lab 120 Hour Post-fertilization zebrafish Assay for Craniofacial Malformation (AID 2284397)
# How it was run: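 Scoring of craniofacial malformation as a binary endpoint was done at 120 hpf by brightfield microscopy and was not done in dead embryos. Exposure was static, starting at 6 hpf, in dechorionated wild-type embryos held singly at 28C with 0.64% DMSO final.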
# [10] = Tanguay_ZF_120hpf_AXIS: Oregon State University Tanguay Lab 120 Hour Post-fertilization zebrafish Assay for Axial Malformation (AID 2284398)
# How it was run: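 Scoring was binary (present or absent) for body-axis defects, judged by brightfield imaging at 120 hpf in surviving larvae. Exposure was static at 28C from 6 hpf in chorion-free 5D wild-type embryos, with 0.64% DMSO vehicle.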
# IYD (gene 389434) = assay: CCTE_GLTED_hIYD: CCTE's human Iodotyrosine Deiodinase (xIYD) Inhibition Assay, Great Lakes Toxicology and Ecology Division (GLTED) Lab (AID 2284317; active = hit-call score of the fitted dose curve at least 0.9, where 1 is the maximum;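 note: cell-free human IYD enzyme made in baculovirus insect cells; iodide freed from monoiodotyrosine measured by cerium arsenite color change at 420 nm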)
# How it was run: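 In the IYD assay, iodide released from MIT by insect-cell-expressed human enzyme was quantified after 3 h via Sandell-Kolthoff rate at 420 nm, with plate-wise normalization to MNT and solvent controls.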
# [11] = CCTE_Deisenroth_5AR_NBTE_donor: CCTE's 5alpha-reductase NanoBRET Target Engagement Assay […], Deisenroth Lab (AID 2284319); details: actives raise or lower the signal
# How it was run: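 HEK293T cells were reverse transfected with an SRD5A2-NanoLuc vector for 20 h, exposed to test chemical (8 points, 10 nM - 29.9 uM) for 3 h, then testosterone tracer for 2 h more. Donor luminescence (460 nm) was read; bidirectional fit versus DMSO.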
# [12] = CCTE_Deisenroth_5AR_NBTE_acceptor: CCTE's 5alpha-reductase NanoBRET Target Engagement Assay - Autofluorescence Screen, Deisenroth Lab (AID 2284321); details: actives raise or lower the signal;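 note: compound fluorescence in the acceptor channel under 460 nm excitation flags autofluorescence artifacts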
# How it was run: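 HEK293T cell-based NanoBRET assay read 5 h after dosing; this acceptor channel serves as an autofluorescence artifact screen. Chemicals at nominal 100 uM were scanned in three independent runs (n=3), excitation 460 nm. Fitting was bidirectional versus DMSO baseline.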
# SRD5A2 (gene 6716) = assay: CCTE_Deisenroth_5AR_NBTE_ratio: CCTE's 5alpha-reductase NanoBRET Target Engagement Assay - Ratio, Deisenroth Lab (AID 2284322); details: actives raise or lower the signal
# How it was run: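 HEK293T cells transiently expressing an SRD5A2-NanoLuc fusion (20 h post-transfection) were exposed to test chemical (10 nM - 29.9 uM, 8 points) for 3 h, then testosterone tracer for a further 2 h. Acceptor/donor BRET ratio was fitted bidirectionally against DMSO baseline.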
# [13] = test system: Brachyury (BRA) Protein Expression, Deisenroth Lab, TBXT (gene 6862); assay: CCTE_Deisenroth_DEVTOX-GLR_legacy_Bra: (Legacy) CCTE's DevTox GLR-Endo Assay Evaluation of Brachyury (BRA) Protein Expression, Deisenroth Lab (AID 2284329)
# How it was run: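 High-content imaging of fixed RUES2-GLR cells after a 48-hour differentiation with two compound exposures yields percent cells whose Bra signal exceeds pluripotent control median by 5x BMAD; values are baseline-corrected to DMSO.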
# [14] = CCTE_Deisenroth_DEVTOX-GLR_legacy_CellCount: (Legacy) Viability Assessment in CCTE's DevTox GLR-Endo Assay, Deisenroth Lab (AID 2284331); details: actives raise or lower the signal
# How it was run: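 RUES2-GLR human pluripotent cells were seeded 24 h, then differentiated 48 h with two compound doses at 24 h intervals (10-point, 1 nM - 200 uM). Fixed nuclei were imaged and counted; bidirectional fitting versus 0.2% DMSO.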
# [15] = test system: SRY-box transcription factor 17 (SOX17) Protein Expression, Deisenroth Lab, SOX17 (gene 64321); assay: CCTE_Deisenroth_DEVTOX-GLR_legacy_Sox17: (Legacy) CCTE's DevTox GLR-Endo Assay Evaluation of SRY-box transcription factor 17 (SOX17) Protein Expression, Deisenroth Lab (AID 2284341); details: actives raise or lower the signal
# How it was run: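 Percent SOX17-positive cells, scored by high-content imaging as mean intensity exceeding pluripotent-control median by 5x BMAD, divided by cell count. Human RUES2-GLR endoderm differentiation, 48 h, two exposures 24 h apart, 1 nM–200 uM; DMSO-referenced bidirectional fitting.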
# [16] = test system: SRY-box transcription factor 2 (SOX2) Protein Expression, Deisenroth Lab, SOX2 (gene 6657); assay: CCTE_Deisenroth_DEVTOX-GLR_legacy_Sox2: (Legacy) CCTE's DevTox GLR-Endo Assay Evaluation of SRY-box transcription factor 2 (SOX2) Protein Expression, Deisenroth Lab (AID 2284346)
# How it was run: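 Two exposures, 24 h apart, during 48 h defined-media differentiation of seeded RUES2-GLR cells; nuclei-stained cells imaged. Sox2 positivity called at 5x BMAD above endoderm control median, DMSO median subtracted.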
structure (smiles),measurement,setting,value
CCC1(c2ccccc2)C(=O)N=C(O)NC1=O (configuration not stated),outcome,[1],inactive
CCOc1ccc(C(C)(C)COCc2cccc(Oc3ccccc3)c2)cc1,outcome,[2],inactive
same,outcome,[3],inactive
same,outcome,[4],inactive
same,outcome,[5],inactive
same,outcome,SERPINA7 (gene 6906),inactive
CCCCC(CC)COP(=O)(Oc1ccccc1)Oc1ccccc1 (configuration not stated),outcome,[1],inactive
same,AC50,SERPINA7 (gene 6906),4.21 µM (active)
Cc1ccc(N)cc1N,outcome,[6],inactive
same,AC50,[7],7.57 µM (active)
same,outcome,[8],inactive
CCOP(=S)(Oc1ccc([N+](=O)[O-])cc1)c1ccccc1 (configuration not stated),AC50,SERPINA7 (gene 6906),1.84 µM (active)
OCC(F)(F)OC(F)(F)C(F)(F)OC(F)(F)CO,AC50,TTR (gene 7276),40.1 µM (active)
same,outcome,[9],inactive
same,outcome,[10],inactive
CCCCc1ccc(O)cc1,outcome,IYD (gene 389434),inactive
same,AC50,SERPINA7 (gene 6906),63 µM (active)
ClC1=C(Cl)C2(Cl)C3C(Cl)C(Cl)CC3C1(Cl)C2(Cl)Cl (configuration not stated),outcome,[11],inactive
same,outcome,[12],inactive
same,outcome,SRD5A2 (gene 6716),inactive
O=C(O)C(F)(F)C(F)(F)C(=O)O,outcome,[9],inactive
same,outcome,[10],inactive
CCC(C)(C)c1ccc(O)cc1,AC50,SERPINA7 (gene 6906),50 µM (active)
O=C(O)C1C(C(=O)O)C2(Cl)C(Cl)=C(Cl)C1(Cl)C2(Cl)Cl (configuration not stated),outcome,[11],inactive
same,outcome,[12],inactive
same,outcome,SRD5A2 (gene 6716),inactive
O=P1(N(CCCl)CCCl)NCCCO1 (configuration not stated),outcome,[13],inactive
same,outcome,[14],inactive
same,outcome,[15],inactive
same,outcome,[16],inactive
O=S(=O)(F)C(F)(F)C(F)(F)C(F)(F)C(F)(F)C(F)(F)C(F)(F)C(F)(F)C(F)(F)F,AC50,TTR (gene 7276),55 µM (active)
same,outcome,[9],inactive
same,outcome,[10],inactive
FC(F)(F)C(F)(C(F)(F)F)C(F)(F)C(F)(F)CC1CO1 (configuration not stated),outcome,[4],inactive
same,outcome,[5],inactive
same,outcome,[9],inactive
same,outcome,[10],inactive
O=C(O)C(F)(OC(F)(F)C(F)(F)C(F)(F)F)C(F)(F)F (configuration not stated),outcome,[2],inactive
same,outcome,[3],inactive
same,outcome,[4],inactive
same,outcome,[5],inactive
same,outcome,[9],inactive
same,outcome,[10],inactive
O=[N+]([O-])c1ccc(Cl)c(Cl)c1,outcome,SERPINA7 (gene 6906),inactive
c1ccc(OP(Oc2ccccc2)Oc2ccccc2)cc1,outcome,SERPINA7 (gene 6906),inactive
c1ccc2c(c1)Nc1ccccc1S2,outcome,[11],inactive
same,outcome,[12],inactive
same,AC50,SRD5A2 (gene 6716),23.7 µM (active)
OCC(F)(F)OC(F)(F)C(F)(F)OC(F)(F)C(F)(F)OC(F)(F)F,AC50,TTR (gene 7276),51.7 µM (active)
same,outcome,[4],inactive
same,outcome,[5],inactive
same,outcome,[9],inactive
same,outcome,[10],inactive
O=P(Oc1ccccc1)(Oc1ccccc1)Oc1ccccc1,outcome,[1],inactive
same,outcome,[3],inactive
same,AC50,SERPINA7 (gene 6906),3.18 µM (active)
O=P(OCC(Br)CBr)(OCC(Br)CBr)OCC(Br)CBr (configuration not stated),outcome,[11],inactive
same,outcome,[12],inactive
same,AC50,SRD5A2 (gene 6716),26.8 µM (active)
C=CC(=O)OCC(F)(F)C(F)F,AC50,TTR (gene 7276),56.8 µM (active)
same,outcome,[5],inactive
same,outcome,[9],inactive
same,AC50,[10],54.6 µM (active)
O=C(O)C(F)(F)OC(F)(F)C(F)(F)OC(F)(F)F,outcome,[2],inactive
same,AC50,TTR (gene 7276),3.59 µM (active)
same,outcome,[4],inactive
same,outcome,[5],inactive
same,outcome,[9],inactive
same,outcome,[10],inactive
O=C(O)C=CC(F)(C(F)(F)F)C(F)(F)F,outcome,[2],inactive
same,AC50,TTR (gene 7276),9.44 µM (active)
same,outcome,[4],inactive
same,outcome,[5],inactive
same,outcome,[9],inactive
same,outcome,[10],inactive
CCCCCCCc1ccc(O)cc1,AC50,IYD (gene 389434),52.4 µM (active)
same,AC50,SERPINA7 (gene 6906),18.5 µM (active)
